The values below come from ChEMBL document CHEMBL4513216, “Probing the Open Global Health Chemical Diversity Library for Multistage-Active Starting Points for Next-Generation Antimalarials” (ACS Infect Dis, 2020).

Molecules are shown by their SMILES. Out of some 68,000 compounds screened, about 2,700 (4%) showed an effect of 50% or more. Many of the other results were omitted from the sample, so strong results are more common in it than they were.

In the assay the test system is Plasmodium berghei. Kind of assay: Screen against P. berghei liver stage (PbLuc), transformed with Luciferase, at 2uM. It is filed as functional, HepG2. Particulars: tested at 2 uM.
As to `O=C(COC1CCCC1)Nc1ncn(CC(=O)N2CCCCCC2)n1`, the INHIBITION was 22.29%.
Regarding `CC(=O)c1c(C)nn(S(=O)(=O)c2ccc(C)cc2)c1C`, the INHIBITION is 39.45%.
Next, `Cc1ccccc1SC1CCN(C(=O)C2[C@H]3CNC[C@@H]23)CC1` (stereo not given in full): 2.49%.
Next, `CCCc1ccc(C(=O)N2Cc3c(Cn4ccnc4)nn(C)c3C2)cc1`: 1.81%; `COc1cccc(-c2n[nH]cc2CNC2CCN(C3CC3)CC2)c1`: -13.89%.
As for `O=C(NCC1(c2ccc(F)cc2)CC1)N1CCC2(CCOC2)C1` (stereo not given), the INHIBITION is -21.09%.
Next, `Nc1ncccc1CN1CCCn2nc(CCC(=O)NC3CC3)cc2C1`: 26.82%; `Cc1nc(CN2CCN(S(=O)(=O)N3CCCCC3)CC2)oc1C`: 54.44%; `CN(Cc1cnn(C)c1)C1CCCN(Cc2noc(C3CC3)n2)C1` (stereo not given): 22.75%.
For `CC(C)c1nnc2n1CCN(C(=O)CN1Cc3ccccc3C1=O)C2`, the INHIBITION was 53.03%.
Take `COc1ccccc1C(=O)N1CCN(C(=O)CCn2ccnc2)CC1`: the INHIBITION came to 51.4%.
Regarding `N[C@@H]1CCC[C@@H](Oc2ccc(F)cc2Oc2cccc(F)c2)[C@@H]1O`, the INHIBITION was found to be 35.73%.
As to `CCN(C(=O)c1cc(C)nc2ccccc12)C1CC(=O)NC1=O` (stereo not given), the INHIBITION is 10.93%.
With `Cc1cccc(S(=O)(=O)NC(=O)c2ccc3c(c2)nnn3C)c1`, the INHIBITION was determined as 53.99%.
Next, `c1ccc(NCc2ccc(Cn3ccnc3)cc2)nc1`: 17.64%; `CC(C)NC(=O)[C@@H]1C[C@H]2OCC[C@H]2N(Cc2ccc3ccccc3n2)C1`: 9.69%; `Cn1cc(N2CC3(COCCN(Cc4nccs4)C3)OCC2=O)cn1` (stereo not given): 6.8%.
On to `COC(=O)c1cccc(S(=O)(=O)NC(=O)CC2CCCC2)c1`, for which the INHIBITION came to -30.66%.
`COc1cccc(CC2(CO)CCCN(c3nccs3)C2)c1` (stereo not given): the INHIBITION was 14.21%.
On to `COc1ncc(CN(C)C2CCN(C(C)C)CC2)cn1`, for which the INHIBITION is reported as 36.08%.
Next, `O=c1[nH]c2cn(-c3cccc(F)c3)c(=O)n2n1Cc1ccc(Cl)cc1`: 5.87%.
For the compound `COc1cc2c(cc1-c1nc3c(cnn3C(C)C(C)C)[nH]1)OCO2` (stereo not given), the INHIBITION is recorded as 7.67%.
On to `CC(C)C(=O)NCc1cc(Br)ccc1F`, for which the INHIBITION worked out at -64.91%.
In the case of `C=C(C)COc1cccc(C(=O)N(C)C(C)c2ccncn2)c1` (stereo not given), the INHIBITION is 18.88%.
`O=C(NCCN1CCOCC1)c1ccc(-c2ccccc2)[nH]c1=O`: the INHIBITION is on record as 40.47%.
As for `COc1ncccc1CNC(=O)c1cc(F)cc(Br)c1`, the INHIBITION was determined as 58.69%.
Regarding `CCCN1CCC(c2nc3ccc(NCc4cccnc4)cn3n2)CC1`, the INHIBITION is 1.42%.
As for `CCCS(=O)(=O)N1CCCN(CCCOC)CC1`, the INHIBITION is on record as -14.94%.
`Cc1nc(C)n(Cc2cccc(NC(=O)N(C)CCC(C)O)c2)n1` (stereo not given): the INHIBITION is recorded as -3.2%.
Turning to `Cc1occc1CNC(=O)C1(C)CCCN(C(=O)c2ccccc2)C1` (stereo not given), the INHIBITION is recorded as 52.08%.
Take `Cc1cn2nc(N3CCCC3C(=O)N3CCSCC3)sc2n1` (stereo not given): the INHIBITION worked out at 55.36%.
Take `Cc1ncccc1OC1(C(=O)NCCc2ccccn2)CCNCC1`: the INHIBITION is on record as 17.94%.
For `CN(Cc1ccco1)Cc1cnc2n1CCN(c1ncccn1)CC2`, the INHIBITION was -6.14%.
With `CN1CC2(CNCCN(C(=O)Nc3ccccc3)C2)CC1=O` (stereo not given) the figure was 56.21%.
Take `Cc1nc(C)c(C(=O)N2CCCc3c(F)cccc32)o1`: the INHIBITION was found to be 54.77%.
With `Cc1ccsc1C(O)CNS(=O)(=O)Cc1ccc(F)cc1` (stereo not given) the figure was -10.98%; with `Cc1ccn2ncc(C(=O)N3CCCC(c4cc(C)[nH]n4)C3)c2n1` (stereo not given), 18.91%; with `C[C@@H]1CN(C(=O)CCc2nncn2C)CC[C@@]1(O)C1CCC1`, 12.43%.
On to `COc1ccccc1C(=O)N1Cc2cc(C)ccc2OCC1CN(C)C` (stereo not given), for which the INHIBITION turned out to be -71.28%.
In the case of `Cn1ncc2c(NC3CCC3)nc(-c3ccncc3)nc21`, the INHIBITION is listed as -24.62%.
With `O=C1NCCCCC1NC(=O)N1CCc2ccccc21` (stereo not given), the INHIBITION was found to be 50.42%.
As to `Cc1ccc(Cn2cc(C)c(N)n2)cc1`, the INHIBITION was found to be -20.05%.
Next, `CN(C)C(=O)N1CC[C@@H](O)[C@@H]1Cc1cnn(C)c1`: 12.88%; `CCC(CO)N(Cc1ccco1)Cc1c(C)nn(C)c1Cl` (stereo not given): -10.67%; `Cc1cc(=O)[nH]c(=O)n1-c1cccc(Cl)c1Cl`: -12.39%.
In the case of `C=C/C=c1\c(=C/C)oc2c(NCc3ccccc3)ncnc12`, the INHIBITION was 24.34%.
With `CN(C)C(=O)CN1CCOCC2(CCN(CC3CCOCC3)CC2)C1` the figure was 12.68%; with `CCOc1ccccc1OC1CCN(C(=O)c2cnsn2)CC1`, 14.06%.
As for `COc1ccc(CNC(=O)NC(C)(CO)C2CC2)c(C(F)(F)F)c1` (stereo not given), the INHIBITION is -16.93%.
For the compound `CN(C)CCN(Cc1ccsc1)C(=O)C1=NNC(=O)CC1`, the INHIBITION is 31.51%.
Consider `O=C(NCC(=O)N1CCCC1)c1nc(Cc2c(Cl)cccc2Cl)no1`, for which the INHIBITION worked out at 57.4%.
Regarding `Cn1cc(C(=O)N2CC[C@@H]3[C@@H]2CCN3Cc2ccccc2)cn1`, the INHIBITION was 28.85%.
On to `Cc1cc(-c2cnc(N3CCSCC3)nc2-c2ccc(C)s2)on1`, for which the INHIBITION is listed as -48.18%.
Take `O=C1CSC(c2ccc(O)cc2)c2sccc2N1` (stereo not given): the INHIBITION is listed as 17.94%.
Take `CC(=O)NCCN1CCC(c2cccs2)CC1`: the INHIBITION was 26.64%.
On to `CCCS(=O)(=O)N1CCN(c2cc(-n3cnc(C)c3C)nc(C)n2)CC1`, for which the INHIBITION is 35.54%.
Regarding `Cc1ccc(C(=O)NCCN2CCOCC2)c(=O)[nH]1`, the INHIBITION is given as -84.65%.
`CC(C)Nc1cccc(CC2CCN(C)C2)n1` (stereo not given): the INHIBITION came out at -5.42%.
Next, `CCn1cnnc1C1CCN(C(=O)c2ccc3ccccc3n2)CC1`: -6.48%; `O=c1c(=CS(=O)(=O)Nc2ccc(Cl)cc2)[nH]c(=O)n2cccc12`: 50.52%.
As to `Cc1cnc(N2CCC3(CCCN3C(=O)c3ccco3)CC2)nc1`, the INHIBITION is 26.01%.
For `COCC1Cn2nnc(-c3cnn(C)c3)c2CN1Cc1cccs1` (stereo not given), the INHIBITION is on record as -34.95%.
For `CCc1noc(C(C)N2CCC(C(=O)Nc3cnn(CC)c3)CC2)n1` (stereo not given), the INHIBITION is recorded as -56.72%.
As to `COC(=O)NCC1CCC2(CCNCC2)O1` (stereo not given), the INHIBITION is listed as 61.7%.
In the case of `O=C(CSCC1CC1)N1CCCC(c2nccn2Cc2ccccn2)C1` (stereo not given), the INHIBITION is -17.83%.
On to `COc1c(C(=O)NCc2cccnc2)nnn1Cc1ccc(C)cc1`, for which the INHIBITION worked out at -19.47%.
Consider `O=C(Cc1ccccc1Cl)NCCN1CCC(c2cccs2)CC1`, for which the INHIBITION is given as 28.43%.
Regarding `Cn1cc(C2CC3(CCN(C(=O)c4cccs4)CC3)NC2=O)cn1` (stereo not given), the INHIBITION was -16.25%.
On to `Cc1ccc(S(=O)(=O)NC(=O)CCc2ccccc2)cc1N(C)C`, for which the INHIBITION turned out to be 0.01%.
Next, `CC1(c2ccc(Br)cc2)CC(=O)N(CCC(N)=O)C1=O` (stereo not given): -10%; `O=C(Nc1ccc(Cl)cc1C(=O)NCCN1CCOCC1)c1ccco1`: 60.47%; `Cc1nnc(NC(=O)CN2CCc3c(nc(C(C)C)n3C)C2)s1`: 22.63%.
Regarding `CO[C@@H]1CCN(C(=O)c2ccsc2)[C@@H]2CN(CC3CC3)C[C@@H]21`, the INHIBITION stood at 54.01%.
Turning to `O=C(COCc1ccccc1)N1CCCC(n2cncn2)C1` (stereo not given), the INHIBITION is recorded as 24.15%.
With `Cc1oncc1C(=O)N1CC[C@H]2C[C@H](c3ccncn3)O[C@@H]2C1` the figure was 52.34%.
